Inconclusive results are not listed. Where a call stands in place of a potency, no number is given. The source made the active and inactive calls. The call rests on the fitted dose curve; in most records, active means well fitted inhibition curve with a large enough effect; inconclusive means small, poorly fitted or top-dose-only effect; inactive means flat fitted curve, though single readings scatter.
target: Phospholipid hydroperoxide glutathione peroxidase GPX4 (Homo sapiens) (UniProt P36969); assay: Primary qHTS Assay for Inhibitors of Recombinant Selenoprotein Glutathione Peroxidase 4 (GPX4) (AID 1845192); conditions: recombinant GPX4, GR-coupled NADPH fluorescence, 15 min; series mostly up to 50 µM; further: nearly all actives have a fitted effect of over 65% in size
Summary of the method: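 NADPH consumption followed by fluorescence at 340/450 nm, t=0 and after 15 min at room temperature. Reaction started with cumene hydroperoxide (0.5 mM final) after 30 min compound–GPX4 preincubation; final 200 nM GPX4, 100 nM GR, 1 mM GSH, 0.5 mM NADPH.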
Potency means the concentration at half of the fitted maximal effect.

Sequence of Phospholipid hydroperoxide glutathione peroxidase GPX4 (Homo sapiens) (P36969 whole entry, looked up): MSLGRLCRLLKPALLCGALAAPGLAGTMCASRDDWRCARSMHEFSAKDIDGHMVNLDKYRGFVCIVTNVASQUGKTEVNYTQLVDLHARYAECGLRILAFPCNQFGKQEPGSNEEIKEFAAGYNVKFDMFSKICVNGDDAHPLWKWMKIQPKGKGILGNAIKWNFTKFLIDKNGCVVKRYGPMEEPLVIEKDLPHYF

Structure (SMILES) | Potency
Cc1cn2c(N)c(Cl)cc(C(=O)NCC3CCN(CC(C)C)CC3)c2n1 | 22.7 µM (active)
COC(=O)C1=CO[C@@H](O[C@@H]2O[C@H](CO[C@@H]3O[C@H](COC(=O)/C=C/c4ccc(O)cc4)[C@@H](O)[C@H](O)[C@H]3O)[C@@H](O)[C@H](O)[C@H]2O)[C@@H]2C(CO)=CC[C@H]12 | inactive
Nc1ncnc2c1ncn2[C@H]1CCCO1 | inactive
CCC(C)(O)C(O)C(=O)OCc1ccc(O[C@@H]2O[C@H](CO)[C@@H](O)[C@H](O)[C@H]2O)cc1 (some centres undefined) | inactive
CC(=O)N1CCN(NC(=O)c2ccc(F)cc2)CC1 | inactive
COC(=O)C1(Cc2ccc(O)cc2)OC(=O)C(OC)=C1c1ccc(O)cc1 (centres undefined) | inactive
C=CC1C(O[C@@H]2O[C@H](CO)[C@@H](O)[C@H](O)[C@H]2O)OC=C(C(=O)OC)C1Cc1nccc2c1[nH]c1ccccc12 (some centres undefined) | inactive
CC(C)(C)c1cc(CN2CCN(CC(O)c3ccc(Cl)cc3)CC2)cc(C(C)(C)C)c1O (centres undefined) | inactive
CC1(C)C(=O)N2c3ccccc3[C@]3(CC(n4cnc5ccccc5c4=O)C(=O)O3)[C@H]2N1O (some centres undefined) | inactive
CC[C@H](C)/C=C(C)/C=C/C(=O)Cc1cc(O)c(C)c(O)c1C=O | inactive
CC(=O)c1c(O)cc2c(c1C)C(=O)CC(O)C2 (centres undefined) | inactive
C[C@H](NCc1ccc(OCc2ccccc2F)cc1)C(N)=O | inactive
COc1cc(/C=C/c2cc(O)cc(O[C@@H]3O[C@H](CO)[C@@H](O)[C@H](O)[C@H]3O)c2)ccc1O | inactive
CC1(C)CC[C@]2(C(=O)O)CC[C@]3(C)C(=CCC4[C@@]5(C)C[C@H](O)[C@H](O[C@@H]6OC[C@H](O)[C@H](O)[C@H]6O)[C@@](C)(CO)C5CC[C@]43C)[C@@H]2C1 (some centres undefined) | inactive
COc1cc([C@H]2OC[C@]3(OC(C)=O)[C@@H](c4ccc(O[C@@H]5O[C@H](CO)[C@@H](O)[C@H](O)[C@H]5O)c(OC)c4)OC[C@H]23)ccc1O | inactive
CC1(C)CCC(C)(C)c2cc3c(cc21)Sc1ccccc1N=C3c1ccc(C(=O)O)cc1 | inactive
O=C(O)[C@H]1CCCC[C@H]1C(=O)N1CCc2ccccc2[C@H]1CN1C(=O)c2ccccc2C1=O | inactive
C=C1[C@H]2CC[C@]3(O)[C@@](CC[C@@H]4[C@](C)(C(=O)O)CCC[C@]43C)(C2)[C@H]1OC(=O)/C(C)=C\C | inactive
C[C@H]1[C@H](C)CC[C@]2(C(=O)O)CC[C@]3(C(=O)O)C(=CCC4[C@@]5(C)CC[C@H](O[C@@H]6O[C@H](C)[C@@H](O)[C@H](O)[C@H]6O)C(C)(C)C5CC[C@]43C)[C@H]12 (some centres undefined) | inactive
O=C(c1ccccn1)c1cnn2c(-c3ccncc3)ccnc12 | inactive
COc1c(C)c2c(c(O)c1C/C=C(\C)CC/C=C(\C)CCC(=O)O)C(=O)OC2 | inactive
C=C1CC2(C(=O)O)CC1CCC2C1(C)CCCC2(C)C(=O)OC(O)C21 (centres undefined) | inactive
CC(C)=CC/C=C(/C)[C@H]1CC[C@]2(C)[C@@H]1[C@H](O)CC1[C@@]3(C)CC[C@H](O)C(C)(C)[C@@H]3[C@@H](O[C@@H]3O[C@H](CO)[C@@H](O)[C@H](O)[C@H]3O[C@@H]3O[C@@H](C)[C@H](O)[C@@H](O)[C@H]3O)C[C@]12C (some centres undefined) | inactive
O=C1NC(Cc2ccc(O)cc2)C(=O)N2CCCC12 (centres undefined) | inactive

Reference: PubChem BioAssay (NCATS)
